# A number with no mark means an inactive call.
# Columns and labels:
# Assay in all cases: log2 ratio of Biotin-Ahx-Ub-VS probe labelling (fragment/DMSO); higher = less target engagement (more negative = stronger competition), active = hit call of the paper (q ≤ 0.05, log2 ratio ≤ -1)
# Conditions in all cases: compound concentration: 200 uM; treatment time: 3 h
# ALG13 = target: T1, ALG13 (UniProt Q9NP73)
# T1 sequence (whole entry): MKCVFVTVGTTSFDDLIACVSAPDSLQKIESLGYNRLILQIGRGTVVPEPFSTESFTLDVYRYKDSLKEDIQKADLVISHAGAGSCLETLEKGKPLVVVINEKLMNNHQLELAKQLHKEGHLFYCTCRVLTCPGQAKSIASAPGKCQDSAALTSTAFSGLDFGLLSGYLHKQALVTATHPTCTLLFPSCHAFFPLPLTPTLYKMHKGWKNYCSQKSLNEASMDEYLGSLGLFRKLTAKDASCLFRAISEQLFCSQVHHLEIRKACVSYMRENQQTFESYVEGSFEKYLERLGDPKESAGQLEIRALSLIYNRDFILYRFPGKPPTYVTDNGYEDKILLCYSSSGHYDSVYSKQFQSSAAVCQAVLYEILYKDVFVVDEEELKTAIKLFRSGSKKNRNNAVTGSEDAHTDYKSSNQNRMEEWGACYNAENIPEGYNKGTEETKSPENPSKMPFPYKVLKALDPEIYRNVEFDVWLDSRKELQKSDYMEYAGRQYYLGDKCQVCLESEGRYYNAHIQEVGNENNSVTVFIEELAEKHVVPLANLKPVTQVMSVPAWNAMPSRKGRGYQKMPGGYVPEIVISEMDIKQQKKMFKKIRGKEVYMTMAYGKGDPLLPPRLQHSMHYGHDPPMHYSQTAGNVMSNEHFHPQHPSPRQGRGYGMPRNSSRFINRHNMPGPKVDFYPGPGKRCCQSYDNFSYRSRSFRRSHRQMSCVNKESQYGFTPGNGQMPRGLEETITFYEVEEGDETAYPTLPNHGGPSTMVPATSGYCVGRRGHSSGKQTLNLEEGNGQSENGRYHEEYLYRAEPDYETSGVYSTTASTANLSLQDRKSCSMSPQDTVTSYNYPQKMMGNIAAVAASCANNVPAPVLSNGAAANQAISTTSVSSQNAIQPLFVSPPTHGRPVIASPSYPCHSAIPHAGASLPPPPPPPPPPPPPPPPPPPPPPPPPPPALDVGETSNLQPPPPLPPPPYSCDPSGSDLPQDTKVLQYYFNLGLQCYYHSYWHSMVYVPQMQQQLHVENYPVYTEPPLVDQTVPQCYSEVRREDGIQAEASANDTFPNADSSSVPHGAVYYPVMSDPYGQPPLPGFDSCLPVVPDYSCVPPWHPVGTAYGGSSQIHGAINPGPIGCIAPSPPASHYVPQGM
# Procedure, shortened: (§1)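 Labelling with Biotin-Ahx-Ub-VS (0.5 µM final, 1 h) followed a 3 h triplicate treatment of HEK293T lysate (495 µg per sample, Tris/CHAPS/IGEPAL buffer with protease inhibitors) with fragment at 200 µM or vehicle. Labelled DUBs were NeutrAvidin-enriched, digested with LysC and trypsin, and run by diaPASEF LC-MS/MS. The values, average log2 fragment/vehicle ratios by unpaired t-test, come from global-median-normalised Spectronaut label-free quantities. Proteins with ≥2 unique peptides were used.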
# ATXN3 = ATXN3 (UniProt P54252)
# Procedure, shortened: as §1
# BAP1 = target: T2, BAP1 (UniProt Q92560)
# T2 sequence (whole entry): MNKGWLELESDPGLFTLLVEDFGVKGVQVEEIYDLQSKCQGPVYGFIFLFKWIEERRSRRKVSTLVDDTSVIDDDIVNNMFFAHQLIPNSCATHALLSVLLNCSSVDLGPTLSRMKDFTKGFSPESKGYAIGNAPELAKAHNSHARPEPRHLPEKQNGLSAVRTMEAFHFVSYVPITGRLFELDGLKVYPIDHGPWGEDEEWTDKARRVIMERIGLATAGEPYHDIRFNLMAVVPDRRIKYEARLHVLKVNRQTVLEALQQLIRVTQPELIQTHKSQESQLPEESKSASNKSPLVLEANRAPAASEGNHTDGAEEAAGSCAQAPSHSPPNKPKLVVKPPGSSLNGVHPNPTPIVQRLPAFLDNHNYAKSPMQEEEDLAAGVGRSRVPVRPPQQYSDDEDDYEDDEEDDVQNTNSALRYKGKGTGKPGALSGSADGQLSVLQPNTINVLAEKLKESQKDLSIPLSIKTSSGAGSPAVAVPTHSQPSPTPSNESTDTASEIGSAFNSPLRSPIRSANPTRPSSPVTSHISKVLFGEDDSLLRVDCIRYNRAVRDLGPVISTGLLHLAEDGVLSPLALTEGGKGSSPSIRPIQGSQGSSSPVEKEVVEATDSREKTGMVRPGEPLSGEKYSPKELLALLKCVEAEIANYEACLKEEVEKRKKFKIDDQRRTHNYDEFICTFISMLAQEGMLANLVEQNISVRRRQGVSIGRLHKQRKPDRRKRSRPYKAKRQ
# Procedure, shortened: as §1
# EIF3F = EIF3F (UniProt O00303)
# Procedure, shortened: as §1
# EIF3H = EIF3H (UniProt O15372)
# Procedure, shortened: as §1
# FAM105A = target: T3, FAM105A (UniProt Q9NUU6)
# T3 sequence (whole entry): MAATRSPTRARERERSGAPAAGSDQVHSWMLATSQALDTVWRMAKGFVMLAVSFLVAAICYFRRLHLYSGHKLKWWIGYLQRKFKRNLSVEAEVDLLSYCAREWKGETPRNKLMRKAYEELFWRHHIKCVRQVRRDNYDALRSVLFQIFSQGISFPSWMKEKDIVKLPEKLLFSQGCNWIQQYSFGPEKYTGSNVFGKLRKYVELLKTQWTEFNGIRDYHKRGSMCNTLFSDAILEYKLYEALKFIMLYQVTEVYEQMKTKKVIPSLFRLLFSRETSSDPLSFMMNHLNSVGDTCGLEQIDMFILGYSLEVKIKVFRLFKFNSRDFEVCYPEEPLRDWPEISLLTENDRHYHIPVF
# Procedure, shortened: as §1
# OTUB1 = OTUB1 (UniProt Q96FW1)
# Procedure, shortened: as §1
# OTUD4 = target: T4, OTUD4 (UniProt Q01804)
# T4 sequence (whole entry): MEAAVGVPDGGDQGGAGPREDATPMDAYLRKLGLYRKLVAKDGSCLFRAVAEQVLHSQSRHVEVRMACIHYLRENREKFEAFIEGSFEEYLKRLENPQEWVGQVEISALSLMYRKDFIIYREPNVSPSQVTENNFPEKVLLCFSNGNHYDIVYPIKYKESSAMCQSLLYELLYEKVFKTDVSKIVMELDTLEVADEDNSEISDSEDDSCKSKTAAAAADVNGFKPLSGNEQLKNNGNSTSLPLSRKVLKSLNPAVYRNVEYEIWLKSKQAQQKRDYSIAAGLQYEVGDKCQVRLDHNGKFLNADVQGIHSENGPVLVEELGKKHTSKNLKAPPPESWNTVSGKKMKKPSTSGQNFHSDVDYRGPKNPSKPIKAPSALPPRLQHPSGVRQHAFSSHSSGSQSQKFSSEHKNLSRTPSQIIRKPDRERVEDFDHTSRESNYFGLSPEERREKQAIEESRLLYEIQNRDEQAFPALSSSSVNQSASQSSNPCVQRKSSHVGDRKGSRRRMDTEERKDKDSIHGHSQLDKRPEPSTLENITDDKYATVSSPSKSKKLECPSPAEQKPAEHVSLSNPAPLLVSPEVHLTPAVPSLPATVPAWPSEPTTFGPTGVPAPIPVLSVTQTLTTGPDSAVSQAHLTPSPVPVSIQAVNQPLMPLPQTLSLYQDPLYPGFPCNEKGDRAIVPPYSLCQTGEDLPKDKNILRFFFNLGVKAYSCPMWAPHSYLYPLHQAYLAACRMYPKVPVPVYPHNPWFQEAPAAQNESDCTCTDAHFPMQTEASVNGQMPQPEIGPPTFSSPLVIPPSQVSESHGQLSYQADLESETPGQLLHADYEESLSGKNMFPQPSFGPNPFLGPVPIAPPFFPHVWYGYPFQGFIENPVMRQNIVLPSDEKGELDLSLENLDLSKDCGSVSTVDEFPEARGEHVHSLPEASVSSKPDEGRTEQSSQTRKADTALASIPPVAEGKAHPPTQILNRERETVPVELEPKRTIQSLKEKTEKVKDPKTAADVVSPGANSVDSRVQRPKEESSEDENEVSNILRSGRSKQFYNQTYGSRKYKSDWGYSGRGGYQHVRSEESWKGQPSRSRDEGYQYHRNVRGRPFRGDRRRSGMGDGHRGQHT
# Procedure, shortened: as §1
# OTUD5 = target: T5, OTUD5 (UniProt Q96G74)
# T5 sequence (whole entry): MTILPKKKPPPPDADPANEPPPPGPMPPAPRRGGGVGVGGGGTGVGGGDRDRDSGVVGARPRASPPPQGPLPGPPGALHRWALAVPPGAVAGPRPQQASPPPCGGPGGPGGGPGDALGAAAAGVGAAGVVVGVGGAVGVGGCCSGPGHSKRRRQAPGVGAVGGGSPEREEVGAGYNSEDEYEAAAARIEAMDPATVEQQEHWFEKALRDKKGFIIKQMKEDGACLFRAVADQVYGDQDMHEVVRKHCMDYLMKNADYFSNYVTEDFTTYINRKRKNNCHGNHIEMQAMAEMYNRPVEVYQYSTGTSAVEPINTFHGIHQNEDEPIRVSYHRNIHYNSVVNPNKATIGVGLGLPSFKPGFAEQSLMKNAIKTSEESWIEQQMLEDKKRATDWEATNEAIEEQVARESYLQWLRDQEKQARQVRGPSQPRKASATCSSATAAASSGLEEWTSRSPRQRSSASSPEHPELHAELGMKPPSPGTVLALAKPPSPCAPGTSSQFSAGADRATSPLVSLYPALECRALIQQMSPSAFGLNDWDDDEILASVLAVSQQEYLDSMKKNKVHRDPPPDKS
# Procedure, shortened: as §1
# Chain of EIF3H (O15372 whole entry): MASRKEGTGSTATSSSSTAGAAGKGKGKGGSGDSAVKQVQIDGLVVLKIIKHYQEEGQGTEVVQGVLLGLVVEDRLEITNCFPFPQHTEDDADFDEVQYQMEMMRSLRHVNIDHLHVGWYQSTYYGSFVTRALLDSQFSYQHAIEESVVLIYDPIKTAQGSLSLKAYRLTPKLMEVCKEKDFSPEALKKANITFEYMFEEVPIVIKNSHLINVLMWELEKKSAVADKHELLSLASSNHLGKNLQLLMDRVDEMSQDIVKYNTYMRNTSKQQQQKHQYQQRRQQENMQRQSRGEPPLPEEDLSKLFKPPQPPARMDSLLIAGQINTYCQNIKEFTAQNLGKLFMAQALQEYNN
# Chain of ATXN3 (P54252 whole entry): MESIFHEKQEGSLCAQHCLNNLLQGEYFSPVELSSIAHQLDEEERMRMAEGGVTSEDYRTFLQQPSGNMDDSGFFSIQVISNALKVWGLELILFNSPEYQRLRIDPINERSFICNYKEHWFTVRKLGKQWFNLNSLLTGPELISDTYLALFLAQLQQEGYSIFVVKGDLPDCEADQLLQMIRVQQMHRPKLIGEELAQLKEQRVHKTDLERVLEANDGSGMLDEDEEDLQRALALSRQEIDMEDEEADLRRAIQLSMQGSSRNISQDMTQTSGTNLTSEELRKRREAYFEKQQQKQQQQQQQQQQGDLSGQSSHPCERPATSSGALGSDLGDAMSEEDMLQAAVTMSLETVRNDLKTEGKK
# Chain of EIF3F (O00303 whole entry): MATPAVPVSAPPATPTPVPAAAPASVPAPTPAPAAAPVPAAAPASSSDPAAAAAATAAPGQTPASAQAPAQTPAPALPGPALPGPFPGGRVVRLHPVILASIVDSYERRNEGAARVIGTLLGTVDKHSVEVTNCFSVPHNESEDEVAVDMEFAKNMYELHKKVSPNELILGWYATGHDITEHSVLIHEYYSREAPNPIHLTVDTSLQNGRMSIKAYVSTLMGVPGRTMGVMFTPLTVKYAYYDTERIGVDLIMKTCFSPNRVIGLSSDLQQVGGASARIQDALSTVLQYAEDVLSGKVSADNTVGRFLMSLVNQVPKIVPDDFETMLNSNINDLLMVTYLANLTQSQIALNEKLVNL
# Chain of OTUB1 (Q96FW1 whole entry): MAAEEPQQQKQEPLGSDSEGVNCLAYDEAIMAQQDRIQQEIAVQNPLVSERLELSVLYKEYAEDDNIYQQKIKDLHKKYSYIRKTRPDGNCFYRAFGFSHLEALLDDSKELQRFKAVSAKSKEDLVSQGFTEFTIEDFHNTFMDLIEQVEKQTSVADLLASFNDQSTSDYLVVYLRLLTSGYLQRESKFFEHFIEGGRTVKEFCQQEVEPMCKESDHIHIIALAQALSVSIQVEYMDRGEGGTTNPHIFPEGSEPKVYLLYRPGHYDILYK
smiles,measurement,setting,value
O=C(CCl)NC(Cn1ccccc1=O)c1ccccc1 (centres undefined),log2 ratio of Biotin-Ahx-Ub-VS probe labelling,ALG13,0.152
same,log2 ratio of Biotin-Ahx-Ub-VS probe labelling,ATXN3,-0.00539
same,log2 ratio of Biotin-Ahx-Ub-VS probe labelling,BAP1,-1.18 (active)
same,log2 ratio of Biotin-Ahx-Ub-VS probe labelling,EIF3F,0.0892
same,log2 ratio of Biotin-Ahx-Ub-VS probe labelling,EIF3H,-0.0521
same,log2 ratio of Biotin-Ahx-Ub-VS probe labelling,FAM105A,0.0796
same,log2 ratio of Biotin-Ahx-Ub-VS probe labelling,OTUB1,-0.3
same,log2 ratio of Biotin-Ahx-Ub-VS probe labelling,OTUD4,-0.122
same,log2 ratio of Biotin-Ahx-Ub-VS probe labelling,OTUD5,-0.104

# — the supplement of paper PMC11732987, “Enantioselective OTUD7B fragment discovery through chemoproteomics screening and high-throughput optimisation” (Communications Chemistry, 2025)
